According to PubChem BioAssay (NCI):
This is part of a sample that, as a whole, favours compounds with a hit. Of some 83,000 tested, about 20% had one in any assay.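 Values shown are percent growth following 48 h exposure of cells in 96-well plates to a single concentration of compound; below 10 was considered active.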 Unmarked numbers belong to inactive results. Activity calls are given as the source filed them.

test system: HCT-15 colon; experiment: NCI-60 one-dose screen, 48 h (100 = growth as untreated, 0 = no growth, -100 = all killed); settings: 10 µM unless noted

Compound | growth
CN1CCN(c2ccc(-c3ccc4ncc(C#N)c(Nc5ccc(F)c(Cl)c5)c4c3)cc2)CC1 | -12.9% (active)
CNc1ccc(Nc2cccc(C)c2)c2c1C(=O)c1ccccc1C2=O | 85.1%
O=C(Nc1ccc(Cl)cc1F)c1ccccc1O | 42.7%
O=C1CCC(C(=O)NCCNCCNC(=O)C2CCC(=O)N2)N1 (centres undefined) | 99.8%
CC/C=C\C[C@@H](O)C/C=C1/C(=O)C=C[C@H]1C/C=C\CCCC(=O)OC | -31.3% (active)
Cc1ccc(C(=O)NN2C(=O)CSC2c2cccc([N+](=O)[O-])c2)cn1 (centres undefined) | 109%
CNCCCNc1nc2ccccc2c2c(=O)c3cc(OC)ccc3sc12 | 57.5%
COc1ccc(-c2[nH]c3ccc(OC)cc3c2/C=C(\C#N)S(=O)(=O)c2ccccc2)cc1 | 22.6%
N[C@@H](Cc1ccccc1)[C@@H](O)C(=O)NCc1ccc(F)cc1 | 103%
COc1cc(CCC[P+](c2ccccc2)(c2ccccc2)c2ccccc2)c(OC)c(OC)c1OC | 68.2%
O=C(Nc1ccc(OS(=O)(=O)c2ccc(F)cc2)cc1)c1ccc(Cl)cc1 | 89.9%
CC(=O)OC[C@H]1OC(Sc2sc(C(=O)c3ccc(Br)cc3)c(N)c2-c2nc3ccccc3s2)[C@H](OC(C)=O)[C@@H](OC(C)=O)[C@H]1OC(C)=O (some centres undefined) | 99.7%
CCOc1c(B(O)O)cccc1-c1nc2ccc3[nH]ncc3c2c2c1CCCC2 | 48.4%
Cc1ccc(-c2nc3c(c(-c4ccccc4)nn3-c3ccccc3)c(-c3ccc(O)cc3)c2C#N)cc1 | 28.8%
